Records with an inconclusive call do not appear. Calls of active or inactive are those of the source. Calls come from the whole dose curve; as a rule, active = well fitted curve in the direction sought with a large enough effect; inconclusive = small, poorly fitted or top-dose-only effect, or another doubt; inactive = no such curve, though single readings can be large; an effect the other way counts as inactive or inconclusive.
Tests used:
[1] = Quantitative High-Throughput drug screen in 47 multiple myeloma cell lines against the NCATS MIPE library collection: ARD_JJKsccE7 cell viability assay (AID 1918929)
How it was run: (§1)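 Primary qHTS used for cherry-picking: cells at 500/well, library compounds for 48 h (37C, 5% CO2), luminescent ATP assay.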

[2] = Quantitative High-Throughput drug screen in 47 multiple myeloma cell lines against the NCATS MIPE library collection: Karpas620_DSMZ cell viability assay (AID 1918959); note: nearly all actives have a fitted effect of over 30% in size
How it was run: (§2)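 Myeloma cells (500 per well) were exposed to MIPE 4.0 compounds by pin transfer and incubated 48 hours at 37C, 5% CO2. Viability was read as ATP by CellTiter-Glo luminescence, normalised to DMSO (100%) and media-only (0%) wells.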

[3] = Quantitative High-Throughput drug screen in 47 multiple myeloma cell lines against the NCATS MIPE library collection: KMM1_JCRB cell viability assay (AID 1918960); note: nearly all actives have a fitted effect of over 30% in size
How it was run: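 Viability screen: myeloma cells (500/well) incubated 48 h at 37 °C, humidified 5% CO2, with pinned library compounds; CellTiter-Glo added, luminescence read; DMSO wells set 100%, medium-only wells 0%.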

[4] = Quantitative High-Throughput drug screen in 47 multiple myeloma cell lines against the NCATS MIPE library collection: JIM3_ECACC cell viability assay (AID 1918963; note: nearly all actives have a fitted effect of over 35% in size)
How it was run: as §2

[5] = Quantitative High-Throughput drug screen in 47 multiple myeloma cell lines against the NCATS MIPE library collection: JJN3_DSMZ cell viability assay (AID 1918966; note: nearly all actives have a fitted effect of over 50% in size)
How it was run: as §1

[6] = Quantitative High-Throughput drug screen in 47 multiple myeloma cell lines against the NCATS MIPE library collection: Karpas25_ECACC cell viability assay (AID 1918968; note: nearly all actives have a fitted effect of over 35% in size)
How it was run: as §1

[7] = Quantitative High-Throughput drug screen in 47 multiple myeloma cell lines against the NCATS MIPE library collection: KMS27_JCRB cell viability assay (AID 1918970); settings: KMS27 myeloma cells, CellTiter-Glo ATP viability, 48 h; viability (% of DMSO): at 45.8 µM (top of the series); note: nearly all actives have a fitted effect of over 30% in size
How it was run: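 CellTiter-Glo luminescence after 48 h drug exposure at 37 °C; 500 cells/well, 1536-well format, pin-tool compound addition; DMSO = 100%, media-only = 0% viability.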

[8] = Quantitative High-Throughput drug screen in 47 multiple myeloma cell lines against the NCATS MIPE library collection: KMS12BM_JCRB cell viability assay (AID 1918971); note: nearly all actives have a fitted effect of over 35% in size
How it was run: (§3)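 Luminescent ATP measurement with CellTiter-Glo gives viability, scaled between DMSO-only wells (100%) and media-only wells (0%). Cells, 500 per well, faced library compounds for 48 hours at 37C.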

[9] = Quantitative High-Throughput drug screen in 47 multiple myeloma cell lines against the NCATS MIPE library collection: KMS20_JCRB cell viability assay (AID 1918973); note: nearly all actives have a fitted effect of over 45% in size
How it was run: as §1

[10] = Quantitative High-Throughput drug screen in 47 multiple myeloma cell lines against the NCATS MIPE library collection: KMS26_JCRB cell viability assay (AID 1918975); note: nearly all actives have a fitted effect of over 45% in size
How it was run: as §3

[11] = Quantitative High-Throughput drug screen in 47 multiple myeloma cell lines against the NCATS MIPE library collection: NCIH929_DSMZ cell viability assay (AID 1918978); note: nearly all actives have a fitted effect of over 35% in size
How it was run: (§4)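 ATP-based CellTiter-Glo luminescence after 48 h drug exposure (37 °C, 5% CO2) of 500 myeloma cells per well. DMSO-only wells set 100% viability, media-only wells 0%; MIPE 4.0 library added by pin tool.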

[12] = Quantitative High-Throughput drug screen in 47 multiple myeloma cell lines against the NCATS MIPE library collection: Karpas417_ECACC cell viability assay (AID 1918961); settings: Karpas417 myeloma viability, CellTiter-Glo ATP luminescence, 48 h; viability (% of DMSO): at 45.8 µM (top of the series)
How it was run: (§5)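 CellTiter-Glo ATP luminescence gave viability after 48 h compound treatment at 37C of 500 multiple myeloma cells per well. Normalisation used DMSO-only wells as 100% and media-only wells as 0% viability; primary qHTS of approved and investigational drugs.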

[13] = Quantitative High-Throughput drug screen in 47 multiple myeloma cell lines against the NCATS MIPE library collection: KHM11_PLB cell viability assay (AID 1918962); note: nearly all actives have a fitted effect of over 35% in size
How it was run: as §2

[14] = Quantitative High-Throughput drug screen in 47 multiple myeloma cell lines against the NCATS MIPE library collection: INA6_PLB cell viability assay (AID 1918965; note: nearly all actives have a fitted effect of over 55% in size)
How it was run: as §5

[15] = Quantitative High-Throughput drug screen in 47 multiple myeloma cell lines against the NCATS MIPE library collection: KMS12PE_JCRB cell viability assay (AID 1918972); note: nearly all actives have a fitted effect of over 30% in size
How it was run: as §5

[16] = Quantitative High-Throughput drug screen in 47 multiple myeloma cell lines against the NCATS MIPE library collection: KMS21BM_JCRB cell viability assay (AID 1918974); settings: ATP luminescence, 48 h; viability: at 45.8 µM (top of the series)
How it was run: as §1

[17] = Quantitative High-Throughput drug screen in 47 multiple myeloma cell lines against the NCATS MIPE library collection: MMM1_PLB cell viability assay (AID 1918976); note: nearly all actives have a fitted effect of over 35% in size
How it was run: as §4

[18] = Quantitative High-Throughput drug screen in 47 multiple myeloma cell lines against the NCATS MIPE library collection: JIM1_ECACC cell viability assay (AID 1918964)
How it was run: as §1

[19] = Quantitative High-Throughput drug screen in 47 multiple myeloma cell lines against the NCATS MIPE library collection: H1112_PLB cell viability assay (AID 1918967; note: nearly all actives have a fitted effect of over 30% in size)
How it was run: as §1

[20] = Quantitative High-Throughput drug screen in 47 multiple myeloma cell lines against the NCATS MIPE library collection: MOLP8_DSMZ cell viability assay (AID 1918977); note: nearly all actives have a fitted effect of over 45% in size
How it was run: as §4

Measured: Potency
Potency is the fitted concentration of half-maximal effect.

Nc1nc(=O)n([C@H]2CSC(CO)O2)cc1F (some centres undefined)
inactive: [1] | [2] | [3] | [4] | [5] | [6] | [7] | [8] | [9] | [10] | [11]

N#Cc1c(C2CCNCC2)cc(-c2c(O)cccc2OCC2CC2)nc1N
active: [1] 3.72 µM | [2] 9.35 µM | [12] 2.64 µM | [13] 11.8 µM | [4] 18.7 µM | [14] 16.6 µM | [5] 18.7 µM | [6] 18.7 µM | [7] 0.418 µM | [8] 14.8 µM | [15] 20.9 µM | [9] 23.5 µM | [16] 16.6 µM | [10] 18.7 µM | [17] 18.7 µM | [11] 20.9 µM

c1cc(N[C@@H]2CCNC2)nc(-c2cnc3ccc(-c4cn[nH]c4)cn23)c1
active: [1] 26.4 µM | [3] 8.33 µM | [12] 4.69 µM | [13] 3.32 µM | [18] 4.18 µM | [14] 0.935 µM | [5] 5.9 µM | [19] 11.8 µM | [6] 5.9 µM | [7] 2.64 µM | [8] 16.6 µM | [15] 16.6 µM | [9] 11.8 µM | [10] 14.8 µM | [20] 2.96 µM | [11] 13.2 µM

COc1cc2c(cc1OC)[C@@H]1C(=O)c3ccc4c(c3O[C@@H]1CO2)C=CC(C)(C)O4
active: [1] 0.0235 µM | [3] 0.526 µM | [12] 0.209 µM | [13] 4.18 µM | [4] 8.33 µM | [18] 1.18 µM | [5] 9.35 µM | [19] 0.0296 µM | [8] 0.418 µM | [15] 0.372 µM | [16] 0.0662 µM | [10] 9.35 µM | [17] 0.0187 µM | [20] 11.8 µM | [11] 0.662 µM

C[N+]1(C)[C@@H]2C[C@@H](OC(=O)C(O)(c3cccs3)c3cccs3)C[C@H]1[C@@H]1O[C@@H]12
inactive: [1] | [2] | [3] | [4] | [14] | [5] | [19] | [6] | [7] | [15] | [20] | [11]

OCC(O)C(O)C(O)CO (centres undefined)
active: [5] 2.96 µM
inactive: [1] | [2] | [13] | [4] | [14] | [19] | [6] | [15] | [10] | [11]

CC(=O)N[C@@H]1[C@H](O[C@@H]2c3ccc(c(Cl)c3)Oc3cc4cc(c3O[C@H]3O[C@H](CO)[C@@H](O)[C@H](O)[C@H]3NC(=O)CCCCCCCC(C)C)Oc3ccc(cc3Cl)C[C@H]3NC(=O)[C@H](N)c5ccc(O)c(c5)Oc5cc(O)cc(c5)[C@H](NC3=O)C(=O)N[C@H]4C(=O)N[C@H]3C(=O)N[C@@H]2C(=O)N[C@@H](C(=O)O)c2cc(O)cc(O[C@H]4O[C@H](CO)[C@@H](O)[C@H](O)[C@H]4O)c2-c2cc3ccc2O)O[C@H](CO)[C@@H](O)[C@@H]1O
inactive: [1] | [2] | [3] | [4] | [14] | [6] | [7] | [8] | [15] | [10] | [20] | [11]

O=C(Nc1cc2cc[nH]c2cn1)c1ccccc1
active: [1] 10.5 µM | [2] 4.69 µM | [12] 2.96 µM | [13] 7.43 µM | [4] 7.43 µM | [14] 8.33 µM | [5] 9.35 µM | [19] 9.35 µM | [6] 8.33 µM | [7] 13.2 µM | [8] 14.8 µM | [15] 8.33 µM | [9] 9.35 µM | [10] 11.8 µM | [20] 3.72 µM | [11] 8.33 µM

Cn1cc(-c2cnn3c(N)c(Br)c([C@H]4CCCNC4)nc23)cn1
active: [1] 1.05 µM | [3] 0.372 µM | [12] 0.132 µM | [13] 0.526 µM | [4] 1.87 µM | [18] 0.118 µM | [14] 0.662 µM | [5] 0.59 µM | [19] 2.64 µM | [6] 0.662 µM | [7] 1.48 µM | [8] 2.96 µM | [15] 3.72 µM | [9] 1.48 µM | [16] 0.833 µM | [10] 8.33 µM | [17] 0.662 µM | [20] 0.833 µM | [11] 0.833 µM

CCc1nc(-c2cccc(C)c2)c(-c2ccnc(NC(=O)c3ccccc3)c2)s1
active: [1] 20.9 µM | [2] 3.32 µM | [13] 0.935 µM | [18] 9.35 µM | [14] 16.6 µM | [19] 14.8 µM | [8] 23.5 µM | [15] 6.62 µM | [17] 16.6 µM
inactive: [7]

CN[C@@H]1C[C@H]2O[C@@](C)([C@H]1OC)n1c3ccccc3c3c4c(c5c6ccccc6n2c5c31)C(=O)N[C@H]4O
active: [1] 0.148 µM | [2] 0.59 µM | [13] 0.0296 µM | [5] 1.66 µM | [19] 0.526 µM | [6] 0.132 µM | [7] 0.148 µM | [9] 0.148 µM | [10] 1.66 µM | [17] 1.48 µM | [11] 0.118 µM
